# According to PubChem BioAssay:
# The source made the active and inactive calls.
# Legend:
# [1] = biological target: Albumin (Bos taurus) (UniProt P02769); test: compounds binding labelled BSA control protein – biochemical, small-molecule microarray, Alexa647 label, 635/667 nm fluorescence, artefact control for SMM control protein annotation, profiling panel (AID 1118); details: BSA-A647 binding, fluorescence 635 nm, higher = more signal;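 note: score merges 667 nm emission intensity and signal-to-noise per printed compound spot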
# [2] = probe aXIP binding to arrayed compounds – biochemical, NeuroSMM set, 635/667 nm fluorescence, primary screen (AID 1119); details: small-molecule microarray, higher = more signal, called active from +8 up or from −8 down;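 note: probe is the protein aXip251-270 applied at 1 µg/mL to compound-printed slides; binding of probe to printed compounds measured as 667 nm fluorescence plus signal to noise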
# [3] = probe aNOTCH3 binding on compound microarray – biochemical, small-molecule microarray, 635/667 nm fluorescence, primary screen (AID 1120); details: higher = more signal;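 note: probe is a biotin-tagged antibody raised against NOTCH3 rather than NOTCH3 protein; score merges spot fluorescence near 667 nm with spot signal to noise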
# [4] = probe aNOTCH2 binding on compound microarray – biochemical, small-molecule microarray, 635/667 nm fluorescence, primary screen (AID 1121); details: higher = more signal;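 note: score merges feature fluorescence read at 667 nm with its signal to noise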
# [5] = biological target: Carbonic anhydrase 2 (Homo sapiens) (UniProt P00918); test: compounds binding carbonic anhydrase 2 – biochemical, small-molecule microarray, Alexa647-labelled CAII, profiling panel (AID 1122); details: CAII-A647 binding fluorescence, higher = more signal
# [6] = COS7 lysate on small-molecule microarray, probe aHis, 635 nm (AID 1123); details: COS7 cell lysate, fluorescence, higher = more signal;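 note: z-score combines 667nm fluorescence intensity with signal-to-noise per printed compound spot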
# [7] = probe aLAP1 signal on lysate-treated microarray – cell lysate, small-molecule microarray, COS7 lysate, primary screen (AID 1124); details: probe aLAP1, fluorescence, higher = more signal;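 note: lysate comes from COS7 cells expressing LAP1 and is applied at 0.3 µg/mL; score merges spot fluorescence near 667 nm with signal-to-noise over triplicate slides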
# [8] = tested on: Sam68 (KHDRBS1); test: compounds binding KHDRBS1 protein – biochemical, small-molecule microarray, 635 nm fluorescence, primary screen (AID 1125); details: higher = more signal;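 note: score merges 667 nm channel intensity with signal to noise over triplicate slides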
# [9] = tested on: Chordin-like protein 2 (CHRDL2); test: compounds binding chordin-like 2 – biochemical, small-molecule microarray, 635 nm fluorescence, primary screen (AID 1126); details: fluorescence 635 nm, higher = more signal;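 note: printed compound slides probed with Chrdl2 protein at 4 µg/mL for 1 h at 4 C; score merges 667 nm emission intensity with signal to noise over three replicate slides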
# [10] = biological target: Concanavalin-A (Canavalia ensiformis) (UniProt P02866); test: compounds binding concanavalin A lectin – biochemical, small-molecule microarray, Alexa647 label, 635 nm, artefact control for SMM control protein annotation, primary screen (AID 1127); details: ConA-A647 binding fluorescence, higher = more signal;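 note: z combines 667 nm emission intensity with signal-to-noise across three replicate slides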
# [11] = compounds binding Alexa647 anti-His antibody – biochemical, small-molecule microarray, 635 nm fluorescence, artefact control for SMM control protein annotation, primary screen (AID 1128); details: higher = more signal;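 note: score merges feature fluorescence with signal-to-noise for each printed compound spot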
# [12] = tested on: Human papillomavirus type 1a E7 protein (residues 1-88); test: HPV1a E7 small-molecule binders, primary screen, biochemical, small-molecule microarray, residues 1-88, 635 nm (AID 1129); details: small-molecule microarray binding, fluorescence 635 nm; higher = more signal
# [13] = biological target: Focal adhesion kinase 1 (Homo sapiens) (UniProt Q05397); test: PTK2 protein binding on printed compound slides – biochemical, small-molecule microarray, 635/667 nm fluorescence, BSA, DTT, primary screen (AID 1130); details: 635 nm fluorescence, higher = more signal;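 note: composite of spot emission at 667 nm and signal to noise over triplicate slides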
# [14] = tested on: Fibrinogen (Alexa647-labelled); test: Alexa647-fibrinogen binding to printed small molecules – biochemical, small-molecule microarray, 635/667 nm fluorescence, artefact control for SMM control-protein annotation, profiling panel (AID 1131); details: fibrinogen-A647 binding fluorescence, higher = more signal;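 note: z-score merges 667 nm fluorescence with per-spot signal-to-noise over triplicate slides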
# [15] = biological target: Follistatin (Homo sapiens) (UniProt P19883); test: FST protein binding to printed compounds – biochemical, small-molecule microarray, 635/667 nm fluorescence, primary screen (AID 1132); details: 635 nm fluorescence, higher = more signal
# [16] = biological target: Fibroblast growth factor 2 (Homo sapiens) (UniProt P09038); test: basic fibroblast growth factor binding to printed compounds – biochemical, small-molecule microarray, 635/667 nm fluorescence, primary screen (AID 1133); details: FGF2, fluorescence 635/667, higher = more signal
# [17] = JC-1 mitochondrial potential readout, lung cancer cells – cell-based, A549, JC-1 fluorescence, basal, 24 h, 100 nL, profiling panel (AID 1138); details: higher = more signal;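 note: A549 lung adenocarcinoma cells under basal conditions with no added stimulus; test concentration not given here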
# [18] = tested on: Lefty1; test: Lefty1 protein binding to printed compounds – biochemical, small-molecule microarray, 635/667 nm fluorescence, primary screen (AID 1139); details: fluorescence 635/667, higher = more signal
# [19] = tested on: wheat germ agglutinin (Triticum aestivum), Alexa647-labelled; test: Alexa647-WGA lectin binding to printed small molecules – biochemical, small-molecule microarray, 635/667 nm fluorescence, artefact control for SMM control-protein annotation, profiling panel (AID 1140); details: WGA-A647 binding, 635 nm fluorescence, higher = more signal;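 note: score merges 667 nm feature emission with signal to noise over triplicate slides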
# [20] = biological target: Luciferin 4-monooxygenase (Photinus pyralis) (UniProt P08659); test: inhibition of purified Photinus pyralis luciferase – biochemical, luminescence, purified enzyme, 2006 set, primary screen (AID 1141); details: purified firefly luciferase, SteadyGlo luminescence, 30 min; higher = more signal, called active from +8 up or from −8 down;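 note: cell-free assay with purified firefly luciferase at 100 ng per well in PBS; test concentration not given here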
# Chain of Luciferin 4-monooxygenase (Photinus pyralis) (P08659 whole entry, looked up): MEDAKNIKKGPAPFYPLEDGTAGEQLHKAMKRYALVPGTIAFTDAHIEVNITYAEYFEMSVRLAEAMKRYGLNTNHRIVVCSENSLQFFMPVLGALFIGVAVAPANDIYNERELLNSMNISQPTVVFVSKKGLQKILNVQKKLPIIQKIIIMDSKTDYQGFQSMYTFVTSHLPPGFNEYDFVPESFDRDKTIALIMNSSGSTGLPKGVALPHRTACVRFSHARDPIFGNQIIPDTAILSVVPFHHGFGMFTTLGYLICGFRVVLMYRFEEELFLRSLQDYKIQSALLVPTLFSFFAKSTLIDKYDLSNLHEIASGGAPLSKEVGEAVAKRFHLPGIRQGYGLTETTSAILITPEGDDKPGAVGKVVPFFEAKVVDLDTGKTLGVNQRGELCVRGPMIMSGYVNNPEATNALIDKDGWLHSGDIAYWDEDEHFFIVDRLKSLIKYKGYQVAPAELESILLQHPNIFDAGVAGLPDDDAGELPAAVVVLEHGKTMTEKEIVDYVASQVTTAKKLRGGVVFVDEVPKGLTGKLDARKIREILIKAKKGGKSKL
# Chain of Focal adhesion kinase 1 (Homo sapiens) (Q05397 whole entry, looked up): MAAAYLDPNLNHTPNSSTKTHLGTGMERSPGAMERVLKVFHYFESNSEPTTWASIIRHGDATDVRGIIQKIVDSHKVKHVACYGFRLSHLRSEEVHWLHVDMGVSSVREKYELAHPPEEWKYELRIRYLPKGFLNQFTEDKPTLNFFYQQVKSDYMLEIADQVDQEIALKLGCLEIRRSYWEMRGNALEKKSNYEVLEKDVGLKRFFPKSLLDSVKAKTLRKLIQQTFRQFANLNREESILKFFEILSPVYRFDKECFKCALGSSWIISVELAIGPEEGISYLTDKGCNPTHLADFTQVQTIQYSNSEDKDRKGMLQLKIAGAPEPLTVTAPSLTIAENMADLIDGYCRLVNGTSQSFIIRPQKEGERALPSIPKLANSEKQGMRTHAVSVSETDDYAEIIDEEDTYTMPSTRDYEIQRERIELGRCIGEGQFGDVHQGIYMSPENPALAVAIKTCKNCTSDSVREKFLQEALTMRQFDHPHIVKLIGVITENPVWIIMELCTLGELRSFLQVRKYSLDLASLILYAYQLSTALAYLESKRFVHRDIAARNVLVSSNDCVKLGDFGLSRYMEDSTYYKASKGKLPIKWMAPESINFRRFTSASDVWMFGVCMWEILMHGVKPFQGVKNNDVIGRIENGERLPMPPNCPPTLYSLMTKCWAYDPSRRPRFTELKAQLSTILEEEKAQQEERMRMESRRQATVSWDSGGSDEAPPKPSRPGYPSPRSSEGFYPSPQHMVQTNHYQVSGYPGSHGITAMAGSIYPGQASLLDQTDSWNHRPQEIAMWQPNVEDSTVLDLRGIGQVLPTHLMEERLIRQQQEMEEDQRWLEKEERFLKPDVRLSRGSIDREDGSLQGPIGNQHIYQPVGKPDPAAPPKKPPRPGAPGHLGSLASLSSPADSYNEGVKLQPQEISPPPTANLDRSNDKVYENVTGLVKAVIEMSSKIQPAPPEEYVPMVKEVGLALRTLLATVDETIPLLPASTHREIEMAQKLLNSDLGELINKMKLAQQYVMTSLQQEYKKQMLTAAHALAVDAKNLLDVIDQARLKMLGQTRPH
# Chain of Concanavalin-A (Canavalia ensiformis) (P02866 whole entry, looked up): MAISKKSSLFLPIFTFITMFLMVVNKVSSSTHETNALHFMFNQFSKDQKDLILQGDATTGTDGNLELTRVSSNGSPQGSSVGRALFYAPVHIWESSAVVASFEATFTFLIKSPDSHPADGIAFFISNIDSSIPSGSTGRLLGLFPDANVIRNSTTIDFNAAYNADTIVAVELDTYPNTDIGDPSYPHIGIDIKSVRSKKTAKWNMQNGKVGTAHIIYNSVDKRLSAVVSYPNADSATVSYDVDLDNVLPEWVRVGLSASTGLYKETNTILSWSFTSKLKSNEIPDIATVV
# Chain of Fibroblast growth factor 2 (Homo sapiens) (P09038 whole entry, looked up): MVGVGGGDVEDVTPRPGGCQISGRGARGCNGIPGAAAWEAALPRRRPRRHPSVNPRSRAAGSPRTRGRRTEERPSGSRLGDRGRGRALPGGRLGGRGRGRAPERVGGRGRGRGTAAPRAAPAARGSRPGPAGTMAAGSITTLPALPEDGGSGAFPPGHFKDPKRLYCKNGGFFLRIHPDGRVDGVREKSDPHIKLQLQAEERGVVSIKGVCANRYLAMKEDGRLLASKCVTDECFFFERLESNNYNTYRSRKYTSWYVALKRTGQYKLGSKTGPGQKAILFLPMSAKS
# Chain of Albumin (Bos taurus) (P02769 whole entry, looked up): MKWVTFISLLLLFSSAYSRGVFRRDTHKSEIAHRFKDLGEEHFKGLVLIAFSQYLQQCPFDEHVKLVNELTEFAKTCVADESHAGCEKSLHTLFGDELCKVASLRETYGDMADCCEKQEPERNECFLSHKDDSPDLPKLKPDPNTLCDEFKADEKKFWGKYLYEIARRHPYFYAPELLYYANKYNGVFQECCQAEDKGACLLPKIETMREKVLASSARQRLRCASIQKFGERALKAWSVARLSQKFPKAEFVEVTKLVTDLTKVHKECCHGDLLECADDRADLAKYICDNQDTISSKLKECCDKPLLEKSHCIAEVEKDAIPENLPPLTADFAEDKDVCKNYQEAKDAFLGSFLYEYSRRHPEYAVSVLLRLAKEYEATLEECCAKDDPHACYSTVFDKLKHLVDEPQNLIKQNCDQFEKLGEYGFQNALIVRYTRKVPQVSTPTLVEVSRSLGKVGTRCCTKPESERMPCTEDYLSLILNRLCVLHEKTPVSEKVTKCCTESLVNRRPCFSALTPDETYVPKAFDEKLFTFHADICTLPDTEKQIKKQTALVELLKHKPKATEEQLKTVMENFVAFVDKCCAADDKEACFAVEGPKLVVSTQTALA
# Chain of Follistatin (Homo sapiens) (P19883 whole entry, looked up): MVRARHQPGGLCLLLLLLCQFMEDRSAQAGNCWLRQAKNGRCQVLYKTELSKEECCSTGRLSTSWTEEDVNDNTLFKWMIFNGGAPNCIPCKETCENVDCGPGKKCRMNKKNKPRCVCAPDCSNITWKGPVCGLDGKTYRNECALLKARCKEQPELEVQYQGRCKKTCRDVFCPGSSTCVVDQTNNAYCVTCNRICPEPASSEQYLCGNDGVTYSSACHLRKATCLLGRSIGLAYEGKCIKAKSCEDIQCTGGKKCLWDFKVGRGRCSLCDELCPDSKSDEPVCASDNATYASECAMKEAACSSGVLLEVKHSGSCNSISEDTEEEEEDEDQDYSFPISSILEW
SMILES,composite z-score [1],composite Z-score [2],composite z-score [3],composite z-score [4],composite z-score [5],composite z-score [6],composite z-score [7],composite z-score [8],composite z-score [9],composite z-score [10],composite z-score [11],composite z-score [12],composite z-score [13],composite z-score [14],composite z-score [15],composite z-score [16],z-score [17],composite z-score [18],composite z-score [19],z-score [20]
O=C1O[C@H](c2ccccc2)[C@H](c2ccccc2)N2[C@H]1[C@@H](C(=O)NC[C@H](O)c1ccccc1)[C@]1(C(=O)Nc3ccc(C#CC4(O)CCCCCC4)cc31)[C@H]2c1ccccc1OCCO,0.574,0.228 (inactive),-0.0694,0.0785,0.411,1.45,1.29,1.32,0.117,0.8,1.26,1.19,0.412,0.494,1.26,1.54,-1.24,0.586,0.794,0.361 (inactive)
CC(C)NC(=O)[C@@]1(c2ccc([N+](=O)[O-])cc2)CC(=O)N(C(C)C)[C@@H]1c1ccc(CO)cc1,0.697,0.461 (inactive),-0.399,-0.176,0.718,0.859,0.723,0.0001,-1.66,-0.0183,0.0052,-0.0933,-1.05,-0.961,-0.849,-1.23,1.3,-0.554,0.516,-0.979 (inactive)
C[n+]1ccc2ccc(O)cc2c1,-0.567,-0.269 (inactive),-0.0044,-0.102,0.596,0.403,0.854,0.14,1.27,0.369,1.81,-0.495,0.132,-0.399,1.37,1.68,-0.924,1.54,-0.37,0.591 (inactive)
O=C(CS)NCCCCCNC(=O)[C@H]1C[C@H]2C(=O)N[C@@H](Cc3ccccc3)C(=O)N2[C@H]1c1cccc(OCCO)c1,-1.62,0.482 (inactive),0.273,-0.0562,0.484,1.75,0.76,1.31,1.43,1.18,2.51,1.16,0.181,0.748,1.37,1.77,1.17,1.45,0.788,-2.3 (inactive)
COc1ccccc1CN1C(=O)c2ccccc2[C@](Cc2ccccc2I)(C(=O)NC2CC2)[C@@H]1c1ccc(CO)cc1,0.0506,0.0161 (inactive),-0.0208,-0.0878,0.548,2.11,0.524,1.32,0.245,1.14,1.74,1.26,0.646,0.987,1.32,1.55,1.16,1.16,0.52,0.985 (inactive)
